Screening results: PubChem, National Center for Advancing Translational Sciences (NCATS)
This is a sample that favours compounds with a hit; in the whole collection about 0.92% have one here.
RECQ1 helicase – RECQ1 (human) helicase inhibition; RECQ1 DNA unwinding, red fluorescence kinetic read; Potency, µM (series often up to 57.3 µM), for inactives: top-dose activity, negative = inhibition, most hits filed as inhibitors; 240,000 compounds, 0.54% hits;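 note: plate controls were vehicle for no effect and no enzyme for full effect; nearly all actives have a fitted effect of over 30% in size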
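RECQ1T1 50 nM; forked duplex (20 bp + 30-nt ss tails) 200 nM, ATP 2 mM final; pH 8.0, 2 mM MgCl2, 2.5 ug/ml poly(dI-dC); 15 min compound preincubation; discontinuous kinetic read over 2 h at RT.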
FEN1 inhibitor – blocks human flap endonuclease 1. 390,000 compounds, 0.35% hits. Recombinant FEN1 flap cleavage, fluorescence, 15 min. Potency, µM (top dose mostly 114 µM), without a hit: at the highest dose activity change, negative = inhibition, hits mostly inhibitors. P39748; note: nearly all actives have a fitted effect of over 65% in size
Target sequence (P39748 whole entry, looked up): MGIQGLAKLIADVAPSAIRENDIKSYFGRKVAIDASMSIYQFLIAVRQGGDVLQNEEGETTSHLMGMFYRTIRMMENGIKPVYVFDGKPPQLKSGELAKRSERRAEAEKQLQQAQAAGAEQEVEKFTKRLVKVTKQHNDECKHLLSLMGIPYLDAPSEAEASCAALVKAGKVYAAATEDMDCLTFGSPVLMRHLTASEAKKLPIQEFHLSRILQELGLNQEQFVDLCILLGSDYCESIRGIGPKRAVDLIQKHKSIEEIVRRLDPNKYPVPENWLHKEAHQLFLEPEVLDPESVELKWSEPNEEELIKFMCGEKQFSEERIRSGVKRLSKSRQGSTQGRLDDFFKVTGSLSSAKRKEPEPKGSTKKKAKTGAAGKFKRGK
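Potency values derive from four-parameter Hill fits of normalized qHTS data. The reaction used 10 nM FEN1 preincubated 15 min at room temperature with compound, then 50 nM DNA substrate, read at 0 and 15 min.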
BLM helicase inh – inhibitors of human Bloom syndrome helicase BLM; P54132; recombinant BLM DNA unwinding, fluorescence dequenching; Potency, µM (series often up to 56.1 µM), for inactives: top-dose activity change, negative = inhibition, actives largely listed as inhibitors; 350,000 compounds, 0.2% hits; AID 2528;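 note: plate controls were vehicle for no effect and no enzyme for full effect; nearly all actives have a fitted effect of over 35% in size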
APE1 inh – blocks human APE1 abasic DNA cleavage | P27695 | recombinant APE1, TAMRA/BHQ-2 abasic DNA cleavage fluorescence | Potency, µM (highest dose often 65.8 µM), without a hit: at the highest dose activity change, negative = inhibition, most hits filed as inhibitors | 350,000 compounds, 0.35% hits | AID 2517;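 note: plate controls were vehicle for no effect and reference inhibitor for full effect; nearly all actives have a fitted effect of over 55% in size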
Target sequence (P27695 whole entry, looked up): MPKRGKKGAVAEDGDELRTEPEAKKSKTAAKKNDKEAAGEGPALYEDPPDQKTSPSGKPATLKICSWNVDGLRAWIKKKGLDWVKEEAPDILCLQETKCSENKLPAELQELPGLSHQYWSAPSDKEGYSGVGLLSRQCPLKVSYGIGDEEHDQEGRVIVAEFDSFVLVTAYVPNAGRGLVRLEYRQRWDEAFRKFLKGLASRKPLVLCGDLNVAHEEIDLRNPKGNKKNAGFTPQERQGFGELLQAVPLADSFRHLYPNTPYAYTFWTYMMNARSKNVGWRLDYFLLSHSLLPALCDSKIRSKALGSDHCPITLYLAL
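0.75 nM APE1 + cpd, 15 min RT; start w/ 50 nM TAMRA/BHQ-2 THF-abasic dsDNA; kinetic fluor 525/598 nm ×3 reads @60 s; Δ(read3−read1); normalized to DMSO and NSC13755 control wells.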
TDP1 block – inhibitors of human tyrosyl-DNA phosphodiesterase TDP1. Q9NUW8. recombinant TDP1, AlphaScreen DNA substrate cleavage. Potency, µM (series often up to 130 µM), inactives show at the top dose activity change, negative = inhibition, most hits filed as inhibitors. 350,000 compounds, 0.28% hits; note: nearly all actives have a fitted effect of over 40% in size
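Here, a 5' biotin and 3' phosphotyrosine-FITC DNA oligonucleotide reports Tdp1 activity: intact substrate bridges AlphaScreen beads, while cleavage leaves a 3' phosphate and drops signal. All incubations at room temperature.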
* marks the source's active call; other numbers are inactive results; i = inactive; ? = inconclusive; . = no result shown; ! = not confirmed by another sample; [ ] = remark or other dose. Calls come from the whole dose curve; as a rule, active = well fitted curve in the direction sought with a large enough effect; inconclusive = small, poorly fitted or top-dose-only effect, or another doubt; inactive = no such curve, though single readings can be large; an effect the other way counts as inactive or inconclusive. Unless noted, % is set by controls: 0 for no effect and ±100 for the full control effect; potency is the fitted concentration of half-maximal effect.

SMILES | RECQ1 helicase | FEN1 inhibitor | BLM helicase inh | APE1 inh | TDP1 block
CCN1CCN(C(=O)Cn2c(-c3cccs3)cc3cc(Cl)ccc32)CC1 | . | -4% | 0% | . | 1%
C=C(C)C(=O)Nc1cccc(C2=NOC3(C2)C[C@@H](C(N)=O)N(C(=O)CC(c2ccccc2)c2ccccc2)C3)c1 (some centres not stated) | ? | -13% | -21% | ? | 18µM*
CCn1cc(CCC(=O)O)c(C)n1 | -12% | 1% | 4% | 1% | 8%
O=C(CCCN1C(=O)S/C(=C\C=C\c2ccccc2)C1=O)Nc1ccc(C(=O)O)cc1 | . | -4% | -6% | 7% | 35µM*
O=C(NCCc1ccc(Cl)cc1)c1cc2c(s1)-c1ccccc1OC2 | . | -14% | ? | . | -1%
O=C(COCc1cc(-c2ccc(F)cc2)on1)Nc1cc(F)ccc1F | . | 1% | -5% | . | 0%
O=C(CCCCCCCC(=O)NNC(=O)Nc1ccccc1)NNC(=O)Nc1ccccc1 | -2% | 9% | 28µM* | 5% | -1%
CS[C@@H]1SC[C@H]2C(=O)N(C)C(C(C)C)C(=O)OC[C@@H](NC(=O)c3cnc4ccccc4n3)C(=O)N[C@@H](C)C(=O)N(C)[C@H]1C(=O)N(C)C(C(C)C)C(=O)OC[C@@H](NC(=O)c1cnc3ccccc3n1)C(=O)N[C@@H](C)C(=O)N2C (some centres not stated) | 10µM* | . | 26% | ? | 9%
CC(C)c1cc2c(s1)c1cnn(Cc3ccccc3F)c(=O)c1n2C | . | . | . | . | -5%
COc1ccc(S(=O)(=O)n2nc(OC(C)=O)cc2N)cc1 | -10% | 45µM* | 0% | 1% | 3%
Cc1ccccc1-c1nccc(-n2ccnc2)n1 | -6% | . | 3% | 3% | .
O=c1c2ccccc2nc2sc(Nc3ccc(Br)cc3)nn12 | . | . | . | -9% | .
Cn1c(/C=C/c2ccccc2[N+](=O)[O-])nc2ccccc2c1=O | . | 16% | -4% | 15% | 5µM*
CCCCC(=O)N1CCN(c2nc3ccc(Br)cc3s2)CC1 | . | 7% | -3% | -17% | 0%
Cc1ccc(C)n1-c1nnc(N2CCCC(C(=O)Nc3ccc(C(C)C)cc3)C2)s1 (configuration not stated) | . | 1% | 1% | . | 3%
Cc1c(P(=S)(c2ccccc2)c2ccccc2)c2ccccc2n1C(=O)NCc1ccc(F)cc1 | . | . | . | . | 0%
O=C(CCS(=O)(=O)c1ccc(Br)cc1)NCc1ccc(F)cc1 | . | -1% | 0% | 6% | 50µM*
O=C1COc2cc(S(=O)(=O)NCc3ccco3)c(Cl)cc2N1 | . | -18% | -12% | -20% | 56µM*
CCc1ccc(C(C)NC(=O)C2CCCO2)cc1 (configuration not stated) | . | 10% | -7% | 7% | 3%
COc1ccc2cc(C(=O)Nc3ccccc3)sc(=O)c2c1OC | 5% | 1% | -10% | 1% | 16µM*
NC(=O)c1ccc(N=Nc2c(O)c3ccccc3[nH]c2=O)cc1 | 8% | . | -10% | 4% | 3%
Cc1cc(C)n(CCc2nc(-c3cccs3)cs2)n1 | -2% | -2% | 3% | 2% | 1%[56.1 µM]
COc1cccc(/C=N/NC(=O)c2c(C)nc3ccc(Br)cn23)c1O | -17% | -6% | -23% | 1% | 56µM*
CN(C)c1ncc2nc(-c3ccccc3)c(=O)n(Cc3ccc(F)cc3)c2n1 | -10% | . | -3% | -3% | .
N#CC1(C#N)C(c2ccccc2)OC23CCCCCC2C1(C#N)C(=N)O3 (configuration not stated) | -3% | -9% | -8% | 0% | 0%
SMILES | RECQ1 helicase | FEN1 inhibitor | BLM helicase inh | APE1 inh | TDP1 block
CC(=O)NC(CC(=O)OCC(=O)c1ccc(NC(=O)CC(C)C)cc1)c1ccccc1 (configuration not stated) | . | 2% | . | ? | 45µM*
O=C(O)c1cc(O)c2c(c1)[C@H]([C@H]1c3cc(C(=O)O)cc(O)c3C(=O)c3c(O[C@@H]4O[C@H](CO)[C@@H](O)[C@H](O)[C@H]4O)cccc31)c1cccc(OC3O[C@H](CO)[C@@H](O)[C@H](O)[C@H]3O)c1C2=O (some centres not stated) | . | 1.3µM* | . | 0.067µM* | .
C=C(C)C(=O)Nc1cccc(C2=NOC3(C2)C[C@@H](C(N)=O)N(C(=O)/C=C/C=C/C)C3)c1 (some centres not stated) | ? | ? | -12% | ? | 35µM*
COc1ccc(OC)c(/C=C/c2ccc3ccccc3[n+]2C)c1 | . | 45µM* | . | . | .
Cc1ccc(-n2cccc2/C=C2/C(=N)N3C(=NC2=O)SN=C3S(C)(=O)=O)cc1 | 25µM* | ? | -27% | ? | 1%
CC(=O)OCC1=C(C(=O)O)N2C(=O)[C@@H](NC(=O)Cc3ccccc3)[C@H]2SC1 | . | 14% | . | . | .
O=C1/C(=C\c2ccco2)SC(=S)N1Cc1ccccc1 | 32µM* | -4% | -22% | ? | 8%
Cc1ccc(NC(=O)CN2C(=O)N/C(=C/c3cc(C)n(-c4cccc(C(=O)O)c4)c3C)C2=O)cc1 | ? | -3% | -6% | 11µM* | .
O=C(c1ncc[nH]1)c1ccco1 | i | -1% | -7% | -1% | 5%
COc1cc2nc(N3CCOCC3)nc(NC3CC3)c2cc1OC | . | -16% | . | . | .
O=C(N/N=C/c1ccccn1)c1sc2ccccc2c1Cl | -27% | ? | -11% | -5% | 9%
COc1ccc(NC(=O)/C=C/c2cccc(F)c2)cn1 | -10% | -3% | 1% | -1% | 0%
COc1ccc(C(=O)N(Cc2ccccc2)Cc2ccccc2)c(O)c1 | . | . | . | . | -1%
N[C@@H](CSS(=O)(=O)O)C(=O)O | -6% | . | -4% | ? | 40µM*!
O=C(CSc1nnc(CNC(=O)c2c(F)cccc2F)o1)NCc1ccco1 | . | 0% | -11% | 11µM* | 50µM*
O=CN/C=C/c1cc(O)ccc1O | -25% | 18µM* | -27% | 10µM* | 7.9µM*
N#C/C(=C\c1c[nH]c2ccccc12)C(=O)c1ccc(O)c(O)c1 | 11µM* | 3.4µM* | . | ? | 17%[56.1 µM]
CCC(CO)[n+]1c(C)cc(/C=C2\Sc3ccccc3N2Cc2ccccc2)cc1C (configuration not stated) | ? | 50µM* | 0% | -8% | 4%
COC(=O)c1c(-c2cccs2)csc1NC(=O)COc1ccc(C(C)(C)C)cc1 | . | -17% | -12% | . | ?
